# In PubChem BioAssay (Tox21):
# Inconclusive results are not listed. A call without a number means that no potency is given here. The source made the active and inactive calls. Calls follow the shape of the full dose curve.
# Legend:
# [1] = biological target: Acetylcholinesterase (Homo sapiens) (UniProt P22303); assay: Acetylcholinesterase (AChE) small molecule antagonists: colormetric cell-based qHTS assay (AID 1347395); conditions: SH-SY5Y cells AChE activity, colorimetric (Ellman); series mostly up to 115 µM; also: nearly all actives have a fitted effect of over 30% in size; also: potency is read from the fitted curve at half-maximal effect
# Acetylcholinesterase (Homo sapiens), sequence (P22303 whole entry, looked up): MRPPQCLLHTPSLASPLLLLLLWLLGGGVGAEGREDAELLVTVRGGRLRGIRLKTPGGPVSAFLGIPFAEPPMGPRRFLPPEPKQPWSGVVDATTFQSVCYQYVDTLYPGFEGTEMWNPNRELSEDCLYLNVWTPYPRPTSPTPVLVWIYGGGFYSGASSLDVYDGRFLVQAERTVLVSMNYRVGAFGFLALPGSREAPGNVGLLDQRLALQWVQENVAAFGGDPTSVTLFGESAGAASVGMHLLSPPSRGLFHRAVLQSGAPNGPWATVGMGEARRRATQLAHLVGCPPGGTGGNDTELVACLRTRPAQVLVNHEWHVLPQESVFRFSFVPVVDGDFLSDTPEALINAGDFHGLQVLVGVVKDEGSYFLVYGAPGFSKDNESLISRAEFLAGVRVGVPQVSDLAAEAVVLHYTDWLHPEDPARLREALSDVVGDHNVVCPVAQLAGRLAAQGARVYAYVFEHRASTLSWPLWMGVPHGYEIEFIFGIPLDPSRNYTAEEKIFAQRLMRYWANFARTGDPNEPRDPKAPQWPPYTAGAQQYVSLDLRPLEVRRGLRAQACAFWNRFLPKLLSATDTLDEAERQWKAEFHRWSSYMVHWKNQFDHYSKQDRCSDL
# Method in brief: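 Quantitative HTS in attached SH-SY5Y cells: 30 min compound exposure, then 90 min with acetylthiocholine and DTNB at 37 C; colour from thiocholine reports AChE activity.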
# [2] = biological target: Acetylcholinesterase (Homo sapiens) (UniProt P22303); assay: Acetylcholinesterase (AChE) small molecule antagonists: fluorescence cell-based qHTS assay (AID 1347398); conditions: SH-SY5Y cells; Potency: AChE activity; outcome: AChE activity; series mostly up to 115 µM; also: nearly all actives have a fitted effect of over 50% in size; also: potency is read from the fitted curve at half-maximal effect
# Method in brief: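 Read-out is Thiolite Green fluorescence at Ex/Em = 490/520 nm, formed by reaction with thiocholine released when cellular AChE in SH-SY5Y cells hydrolyzes acetylthiocholine. Compounds were preincubated 30 min at 37 C before substrate.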
# [3] = biological target: Acetylcholinesterase (Homo sapiens) (UniProt P22303); assay: Acetylcholinesterase (AChE) small molecule antagonists: enzyme-based qHTS assay with human liver microsomes (AID 1347399); conditions: Potency: qHTS inhibition; outcome: qHTS inhibition; series mostly up to 115 µM; also: nearly all actives have a fitted effect of over 60% in size
# Method in brief: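 Recombinant human AChE (50 mU/mL in the enzyme mix) and human liver microsomes (0.25 mg/mL final) were preincubated with compound and NADPH (0.25 mg/mL final) for 30 min at 37 C. Acetylthiocholine/DTNB was then added; thiocholine was read colorimetrically after 10 min at room temperature.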
# [4] = biological target: Acetylcholinesterase (Homo sapiens) (UniProt P22303); assay: Acetylcholinesterase (AChE) small molecule antagonists: enzyme-based qHTS assay (AID 1347397); conditions: Potency: AChE enzyme activity inhibition; outcome: AChE enzyme activity inhibition; series mostly up to 115 µM; also: nearly all actives have a fitted effect of over 55% in size; also: potency is read from the fitted curve at half-maximal effect
# Method in brief: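 rhAChE 50 mU/mL (dispensed) + cpd or DMSO, 30 min RT; add DTNB/acetylthiocholine cocktail, 10 min RT; colorimetric thiocholine readout. qHTS, 1536-well format.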
smiles,measurement,setting,value
CCN(CC)C(=O)N1CCN(C)CC1,Potency,[1],inactive
same,Potency,[2],inactive
same,Potency,[3],inactive
C=CCc1cc(S(=O)(=O)c2ccc(O)c(CC=C)c2)ccc1O,Potency,[1],inactive
same,Potency,[3],inactive
CC(=O)/C=C/C=C1/C2CCC(C2)C1(C)C (centres undefined),Potency,[1],27.5 µM (active)
same,Potency,[3],inactive
CC/C(=C(/c1ccc(O)cc1)c1ccc(OCCN(C)C)cc1)c1ccccc1,Potency,[1],41.7 µM (active)
same,Potency,[3],inactive
Clc1ccc(C(Cn2ccnc2)OCc2ccsc2Cl)c(Cl)c1 (centres undefined),Potency,[1],inactive
same,Potency,[3],inactive
CN1CCCN=C1/C=C/c1cccs1,Potency,[1],15.5 µM (active)
same,Potency,[3],inactive
Cc1cccc(CN2CCN(C(c3ccccc3)c3ccc(Cl)cc3)CC2)c1 (centres undefined),Potency,[1],inactive
same,Potency,[2],inactive
same,Potency,[3],inactive
CC(CN)CC(C)(C)CCN (centres undefined),Potency,[1],inactive
same,Potency,[3],inactive
CCCCCCCCCC[N+](C)(CCCCCCCCCC)CCC[Si](OC)(OC)OC,Potency,[1],inactive
same,Potency,[3],inactive
COc1cc(C(=O)NC2CCCNC2)cc(OC)c1OC (centres undefined),Potency,[4],inactive
same,Potency,[2],inactive
same,Potency,[3],inactive
CN(C(=O)C(Cl)Cl)c1ccc(OC(=O)c2ccco2)cc1,Potency,[4],inactive
same,Potency,[2],inactive
CC1CCc2c(N3CCC(O)CC3)c(F)cc3c(=O)c(C(=O)O)cn1c23 (centres undefined),Potency,[4],inactive
same,Potency,[2],inactive
same,Potency,[3],inactive
[Cl][Pt-2]([Cl])([Cl])[Cl],Potency,[4],17.9 µM (active)
same,Potency,[2],35.7 µM (active)
C[C@H](CN1CCCC1)C(=O)c1ccc(C(F)(F)F)cc1,Potency,[4],inactive
same,Potency,[2],inactive
same,Potency,[3],inactive
CCCCCCCCCCCC[N+](C)(C)CCCCCCCCCCCC,Potency,[4],28.3 µM (active)
same,Potency,[2],63.3 µM (active)
same,Potency,[3],inactive
O=C(OOC(=O)c1ccccc1)c1ccccc1,Potency,[4],inactive
same,Potency,[2],inactive
same,Potency,[3],inactive
CC[N+](CC)(CC)CCOC(=O)C(C1CCCC1)C1CCCC1,Potency,[4],inactive
same,Potency,[2],inactive
same,Potency,[3],inactive
C[C@H]1NCc2cc(-c3ccc4c(=O)c(C(=O)O)cn(C5CC5)c4c3OC(F)F)ccc21,outcome,[4],inactive
same,outcome,[2],inactive
O=C1CC[C@H](C(=O)N2CCCCC2)N1,Potency,[4],inactive
same,Potency,[2],inactive
same,Potency,[3],inactive
O=C1C=CC(=O)N1,Potency,[4],inactive
COc1cccc2c1C(=O)c1c(O)c3c(c(O)c1C2=O)C[C@@](O)(C(=O)CO)C[C@@H]3O[C@H]1C[C@H](N)[C@H](O[C@@H]2CCCCO2)[C@H](C)O1,Potency,[4],inactive
same,Potency,[2],inactive
same,Potency,[3],inactive
O=C1OC[C@H](Cc2cccc(O)c2)[C@H]1Cc1cccc(O)c1,Potency,[4],inactive
same,Potency,[2],inactive
same,Potency,[3],inactive
CCCCCCCCCCCCCCCCCC[N+](C)(C)Cc1ccccc1,Potency,[4],28.5 µM (active)
same,Potency,[2],71.7 µM (active)
same,Potency,[3],inactive
CC(=O)Oc1cc2c(s1)CCN(C(C(=O)C1CC1)c1ccccc1F)C2 (centres undefined),Potency,[4],inactive
same,Potency,[2],inactive
same,Potency,[3],inactive
Nc1ccn(C2CO[C@H](CO)O2)c(=O)n1 (some centres undefined),Potency,[4],inactive
CCCCCCCCCCCCCCCCCCNC(=O)OC1CCN(C(=O)OC[C@H](COC(=O)N(Cc2cccc[n+]2CC)C(=O)c2ccccc2OC)OC)CC1,Potency,[4],30.9 µM (active)
same,Potency,[2],inactive
same,Potency,[3],inactive
